USP8 inh = inhibitors of human USP8 deubiquitinase. 47,000 tested, 4.2% active. P40818. inhibition, % at 20 µM. purified USP8, Ub-rhodamine cleavage fluorescence, 30 min
Target sequence (P40818 whole entry, looked up): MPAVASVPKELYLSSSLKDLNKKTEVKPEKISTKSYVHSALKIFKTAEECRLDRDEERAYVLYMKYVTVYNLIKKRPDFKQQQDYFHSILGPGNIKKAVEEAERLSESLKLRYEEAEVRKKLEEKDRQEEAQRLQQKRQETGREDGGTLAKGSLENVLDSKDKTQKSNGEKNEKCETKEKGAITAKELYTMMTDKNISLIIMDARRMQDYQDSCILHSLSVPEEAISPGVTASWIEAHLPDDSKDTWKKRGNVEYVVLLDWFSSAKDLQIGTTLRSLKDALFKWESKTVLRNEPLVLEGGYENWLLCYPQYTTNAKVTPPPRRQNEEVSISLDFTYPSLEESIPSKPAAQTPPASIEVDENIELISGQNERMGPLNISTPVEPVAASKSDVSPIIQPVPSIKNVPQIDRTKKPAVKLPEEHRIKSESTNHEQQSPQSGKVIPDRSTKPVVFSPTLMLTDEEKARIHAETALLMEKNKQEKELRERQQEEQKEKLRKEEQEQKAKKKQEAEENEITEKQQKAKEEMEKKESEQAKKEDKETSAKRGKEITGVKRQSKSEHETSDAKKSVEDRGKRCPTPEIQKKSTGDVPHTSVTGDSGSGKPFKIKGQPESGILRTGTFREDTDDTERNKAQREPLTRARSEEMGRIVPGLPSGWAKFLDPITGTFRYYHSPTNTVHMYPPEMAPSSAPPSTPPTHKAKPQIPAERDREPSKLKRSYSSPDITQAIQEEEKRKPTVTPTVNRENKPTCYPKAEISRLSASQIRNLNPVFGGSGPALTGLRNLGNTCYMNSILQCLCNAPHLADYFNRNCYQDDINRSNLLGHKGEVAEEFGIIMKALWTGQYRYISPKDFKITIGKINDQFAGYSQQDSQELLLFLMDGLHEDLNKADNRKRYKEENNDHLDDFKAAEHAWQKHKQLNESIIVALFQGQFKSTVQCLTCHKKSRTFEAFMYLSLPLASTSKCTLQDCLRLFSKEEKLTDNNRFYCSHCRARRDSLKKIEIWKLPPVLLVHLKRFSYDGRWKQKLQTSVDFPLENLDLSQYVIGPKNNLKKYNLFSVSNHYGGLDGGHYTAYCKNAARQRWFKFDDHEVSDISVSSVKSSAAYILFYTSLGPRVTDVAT
USP17 inh = inhibitors of human USP17 deubiquitinase; inhibition, % at 50 µM; A8MUK1; purified USP17, Ub-rhodamine cleavage fluorescence, 3 h; 47,000 tested, 6.5% active
USP28 inh = inhibitors of human USP28 deubiquitinase; 47,000 tested, 3% active; Q96RU2; purified USP28, Ub-rhodamine cleavage fluorescence, 30 min; AID 1645857; inhibition, % at 25 µM
USP30 block = blocks human USP30 ubiquitin-rhodamine cleavage | 47,000 tested, 5.3% active | purified USP30, Ub-rhodamine cleavage fluorescence | inhibition, % at 25 µM | Q70CQ3
Starred values were filed as active, the others as inactive. Hits are enriched below; roughly 13% of the tested compounds scored in any of these assays. Rule as the data show it: active = inhibition above about 30%; inactive = the rest.

How did CCn1c(SCCOc2ccccc2)nnc1-c1ccc2c(c1)OCCO2 do in these assays?
USP8 inh: -9; USP17 inh: 1; USP28 inh: 31*; USP30 block: 18

Results for CCC(CC)NC(=O)c1ccc2nnc(C3CCN(C(=O)N(C)C)C3)n2c1 (configuration not stated) ?
USP8 inh: -79; USP17 inh: -18; USP28 inh: -12; USP30 block: -28

Results for CCCCCn1c(SCC(=O)CC(=O)OCC)nc2cc(C(=O)NCc3ccco3)ccc2c1=O ?
USP8 inh: 63*; USP17 inh: 34*; USP28 inh: -27; USP30 block: -101

Results for Cc1[nH]ncc1CNC(=O)c1nnn(-c2ccccc2Cl)c1-c1ccccn1 ?
USP8 inh: 13; USP17 inh: 0; USP28 inh: 2; USP30 block: 6

Results for CC(NC(=O)CSc1nc2sc3c(c2c(=O)[nH]1)CCCC3)c1ccco1 (configuration not stated) ?
USP8 inh: -27; USP17 inh: 0; USP28 inh: -20; USP30 block: -146

What do the screens show for `COc1cc2c(c(OCC(=O)Nc3ccc4c(c3)OCCO4)c1)C(=O)O[C@@H](C)CCCC(=O)CCCCC2`?
USP8 inh: 68*; USP17 inh: 22; USP28 inh: 18; USP30 block: 51*

What do the screens show for `CN1CC(=O)N(c2ccccc2)CC12CCN(C(=O)c1ccncc1)C2` (configuration not stated)?
USP8 inh: -19; USP17 inh: 5; USP28 inh: -5; USP30 block: 0

What do the screens show for `COc1ccc(OC)c(NC(=O)c2c(N)c(C(=O)c3ccc(C)cc3)n3ccccc23)c1`?
USP8 inh: -31; USP17 inh: 25; USP28 inh: 21; USP30 block: 0

What do the screens show for `CN(C)CCNC(=O)c1ccc(N2CCc3ccccc32)s1`?
USP8 inh: -21; USP17 inh: -1; USP28 inh: 19; USP30 block: -48

How did O=C(Oc1ccc2cc(Br)ccc2c1)c1ccncc1 do in these assays?
USP8 inh: 29; USP17 inh: 22; USP28 inh: 2; USP30 block: 35*

What do the screens show for `N#Cc1ccccc1NC(=O)COC(=O)C(Cc1c[nH]c2ccccc12)NC(=O)c1ccc(Cl)cc1` (configuration not stated)?
USP8 inh: 16; USP17 inh: 14; USP28 inh: 5; USP30 block: -2

What do the screens show for `Cc1cc2c(cc1S(=O)(=O)CCC(=O)Nc1ccc(S(N)(=O)=O)cc1)OCC(=O)N2`?
USP8 inh: 4; USP17 inh: -4; USP28 inh: -5; USP30 block: 5

What do the screens show for `COCCOC(=O)C1=C(C)Nc2nc3ccccc3n2C1c1cc(OC)c(OC)c(OC)c1` (configuration not stated)?
USP8 inh: 4; USP17 inh: 34*; USP28 inh: 2; USP30 block: 7

How did NS(=O)(=O)c1ccc(CCNC(=O)COC(=O)c2cc(-c3ccc(Cl)cc3)nc3ccccc23)cc1 do in these assays?
USP8 inh: 66*; USP17 inh: 30*; USP28 inh: 37*; USP30 block: 39*

What do the screens show for `O=C(c1cc(-c2ccncc2)n[nH]1)N1CCC(C(=O)N2CC=C(c3ccccc3)CC2)CC1`?
USP8 inh: 0; USP17 inh: 64*; USP28 inh: 16; USP30 block: 19

What do the screens show for `Fc1cccc(Oc2nc(CN3CCOCC3)nc3sc4c(c23)CCCC4)c1`?
USP8 inh: -11; USP17 inh: -14; USP28 inh: 7; USP30 block: -78

Results for COc1cc(C2C3=C(CC(c4ccccc4)CC3=O)Nc3ccccc3N2C(=O)C2CC2)cc(OC)c1OC (configuration not stated) ?
USP8 inh: 1; USP17 inh: 45*; USP28 inh: 0; USP30 block: 12

How did CSCCC(NC(=O)c1ccccc1)c1nc2ccccc2n1CC(=O)Nc1ccccc1 (configuration not stated) do in these assays?
USP8 inh: 46*; USP17 inh: -36; USP28 inh: 3; USP30 block: 11

How did CN1Cc2c(C(=O)N3CCOCC3)ncn2-c2ccccc2S1(=O)=O do in these assays?
USP8 inh: 3; USP17 inh: 15; USP28 inh: 8; USP30 block: 13

What do the screens show for `CC(C)CN1CCN(C(=O)c2cnc(-c3ccccc3)nc2-c2ccncc2)CC1`?
USP8 inh: -9; USP17 inh: -19; USP28 inh: -24; USP30 block: -71

How did Nc1ccc(NC(=O)c2cc3c(s2)CCC3)cc1[N+](=O)[O-] do in these assays?
USP8 inh: 57*; USP17 inh: 58*; USP28 inh: 31*; USP30 block: 21

How did CC(OC(=O)c1ccc(N2CCCC2=O)cc1)C(=O)Nc1ccc2c(c1)OCCO2 (configuration not stated) do in these assays?
USP8 inh: 13; USP17 inh: 43*; USP28 inh: 6; USP30 block: 20

What do the screens show for `CC(C)=CCC/C(C)=C/COc1ccc(/C=C2\C(=O)N(O)[C@@H](C)C(=O)N2O)cc1`?
USP8 inh: 4; USP17 inh: 4; USP28 inh: 47*; USP30 block: 33*

Results for CN[C@@H]1[C@@H](O)[C@@H](O[C@H]2[C@H](O)[C@@H](O[C@H]3OC(CN)=CC[C@@H]3N)[C@H](N)C[C@@H]2N)OC[C@]1(C)O ?
USP8 inh: -128; USP17 inh: -107; USP28 inh: -66; USP30 block: -361

What do the screens show for `COc1ccc2c(Cl)c(C(=O)Nc3ccc(S(=O)(=O)N(C)Cc4ccccc4)cc3)sc2c1`?
USP8 inh: 2; USP17 inh: -2

How did O=C(Cn1c(CNC(=O)c2ccccc2)nc2ccccc21)Nc1ccc(F)cc1 do in these assays?
USP8 inh: 72*; USP17 inh: 88*; USP28 inh: 37*; USP30 block: 78*

Results for COC(=O)c1cc(NC(=O)Nc2cccc(Cl)c2)cc(C(=O)OC)c1 ?
USP8 inh: 7; USP17 inh: 22; USP28 inh: 4; USP30 block: 28

Results for O=C1C=C[C@]23Oc4ccc(O)c5c4[C@](Oc4cccc1c42)(O3)C1OC1[C@@H]5O (some centres not stated) ?
USP8 inh: 5; USP17 inh: 45*; USP28 inh: 6; USP30 block: -51

What do the screens show for `COCCOc1ccc(C(=O)N[C@H](C)c2nc3cc(-c4ccccc4F)ncn3n2)cc1`?
USP8 inh: 3; USP17 inh: 0; USP28 inh: 0; USP30 block: 8

Results for Cc1ccc(C(=O)Nc2nc3n(n2)C(c2ccccc2)CC(=O)N3)cc1 (configuration not stated) ?
USP8 inh: 15; USP17 inh: 71*; USP28 inh: -1; USP30 block: 10

How did CCn1c(SCC(=O)NC2CCCC2)nnc1-c1ccc2c(c1)OCCO2 do in these assays?
USP8 inh: 0; USP17 inh: 0; USP28 inh: -7; USP30 block: 1

Results for Cc1ccc(N2CC(C(=O)NCCc3ccc(Cl)cc3)CC2=O)cc1 (configuration not stated) ?
USP8 inh: 11; USP17 inh: 41*; USP28 inh: -5; USP30 block: 4

What do the screens show for `CC(=O)c1ccc(OCc2csc(-c3ccc(F)cc3)n2)cc1`?
USP8 inh: 12; USP17 inh: 43*; USP28 inh: 30*; USP30 block: 37*

How did CCc1ccc(-c2nc(SCC(=O)Nc3ccc4[nH]c(=O)[nH]c4c3)n[nH]2)cc1 do in these assays?
USP8 inh: 4; USP17 inh: 37*; USP28 inh: 23; USP30 block: 58*

Screening data as filed in PubChem.
